Source: PubChem BioAssay (NCATS)
Records with an inconclusive call do not appear. Entries that show only a call come without a potency. Activity calls are given as the source filed them. Unless noted, calls follow the shape of the dose curve; as a rule, active = well fitted curve in the direction sought with a large enough effect; inconclusive = small, poorly fitted or top-dose-only effect, or another doubt; inactive = no such curve, though single readings can be large; an effect the other way counts as inactive or inconclusive.

Tests used:
[1] = Cell Viability - H-4-II-E (AID 543);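 also: cells exposed to compound for 40 hours; nearly all actives have a fitted effect of over 35% in size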; also: potency is read from the fitted curve at half-maximal effect
Summary of the method: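 Cells seeded at 1500 per well and rested 5 hr; compounds added; 40 hr incubation at 37 °C; CellTiter-Glo added, 20 min at room temperature; luminescence read. Hill-equation fits gave AC50.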

[2] = Cell Viability - SH-SY5Y (AID 544); settings: SH-SY5Y neuroblastoma cell viability; viability change, negative = cytotoxic: at 92.2 µM (top of the series);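 also: cells exposed to compound for 40 hours; nearly all actives have a fitted effect of over 55% in size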
Summary of the method: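 Cells were plated at 1500 per well and allowed 5 hr at 37 °C. Compounds were added across a concentration range and incubated 40 hr at 37 °C. CellTiter-Glo was added for 20 min at room temperature before luminescence reading.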

[3] = Cellular Toxicity (caspase-3) SHSY5Y (AID 657)
Summary of the method: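 Luminescent Caspase-Glo 3/7 read-out, 1 hr room temperature, follows 16 hours of compound treatment of SH-SY5Y cells at 37 °C. Normalization: DMSO basal, 10 uM staurosporine as 100%; AC50 values from Hill-equation concentration-response fits.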

[4] = Cell Viability - LYMP2-001 (AID 921); also: nearly all actives have a fitted effect of over 70% in size
Summary of the method: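 Cellular ATP loss read by luciferase luminescence after 24 h compound exposure at 37 C in complete medium. LYMP2-001 lymphoblastoid cells, 2500/well; qHTS concentration-response data fitted with Hill equation for AC50.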

[5] = MultiTox-Fluor Cytotoxicity Assay - LYMP1-003 - Live Cells (AID 962);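 also: cytotoxic hits lower the live-cell protease signal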
Summary of the method: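 Acute cytotoxicity is scored as a drop in live-cell protease activity in human lymphoblastoid LYMP1-003 cells after 16 hr compound exposure at 37 C. AC50 values come from Hill-equation modelling of concentration-response data.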

[6] = Cell Viability - LYMP2-004 (AID 966); also: nearly all actives have a fitted effect of over 65% in size
Summary of the method: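 qHTS cytotoxicity: human lymphoblastoid line, 24 hr compound treatment, 37 C, complete medium. Viability read as cellular ATP via luciferase luminescence; tetraoctylammonium bromide served as positive control.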

[7] = Cell Viability - LYMP2-005 (AID 967)
Summary of the method: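 LYMP2-005 human lymphoblastoid cells (2500/well) were treated with compounds for 24 h at 37 C. Intracellular ATP was then measured by CellTiter-Glo luminescence after 30 min at room temperature. AC50 values came from Hill-equation fits of qHTS concentration-response data.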

[8] = Cell Viability - LYMP2-013 (AID 970); also: nearly all actives have a fitted effect of over 55% in size
Summary of the method: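 Cytotoxicity is scored as a concentration-dependent drop in intracellular ATP in human lymphoblastoid cells after 24 hr compound exposure at 37 C. ATP is quantified by luciferase luminescence, and AC50 values come from Hill-equation modeling.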

[9] = Cell Viability - LYMP2-025 (AID 976)
Summary of the method: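 Acute cytotoxicity is scored as a concentration-dependent fall in intracellular ATP, measured by luciferase luminescence, in human lymphoblastoid LYMP2-025 cells exposed to compound for 24 hours at 37 C. AC50 values come from standard Hill fits.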

[10] = Cell Viability - LYMP2-007 (AID 979);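 also: cells exposed to compound for 24 h before reading; nearly all actives have a fitted effect of over 60% in size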
Summary of the method: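 Cells are seeded at 2500 per well and rested 5 hr. Compounds are then added over a concentration series for 24 hr at 37 C. CellTiter-Glo is added for 30 min at room temperature before luminescence reading.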

[11] = Cell Viability - LYMP2-018 (AID 985); also: nearly all actives have a fitted effect of over 50% in size
Summary of the method: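 Seed 2500 lymphoblastoid cells per well, incubate 5 hr at 37 C, add compound and incubate 24 hr at 37 C, add CellTiter-Glo, wait 30 min at room temperature, then read luminescence.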

[12] = Cell Viability - LYMP2-026 (AID 989); also: nearly all actives have a fitted effect of over 50% in size
Summary of the method: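 Cells are seeded at 2500 per well and held 5 hr at 37 C. Compounds are added in concentration series for 24 hr, then CellTiter-Glo reagent is applied and luminescence read.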

[13] = qHTS assay for small molecule agonists of retinoid X receptor alpha signaling (AID 588544; calls by dose curve); settings: HEK293T RXRa-UAS-bla, beta-lactamase reporter, 18 h; 530 nm emission
[14] = molecular target: Retinoic acid receptor RXR-alpha (Homo sapiens) (UniProt P19793); assay: as above
Retinoic acid receptor RXR-alpha (Homo sapiens), sequence (P19793 whole entry, looked up): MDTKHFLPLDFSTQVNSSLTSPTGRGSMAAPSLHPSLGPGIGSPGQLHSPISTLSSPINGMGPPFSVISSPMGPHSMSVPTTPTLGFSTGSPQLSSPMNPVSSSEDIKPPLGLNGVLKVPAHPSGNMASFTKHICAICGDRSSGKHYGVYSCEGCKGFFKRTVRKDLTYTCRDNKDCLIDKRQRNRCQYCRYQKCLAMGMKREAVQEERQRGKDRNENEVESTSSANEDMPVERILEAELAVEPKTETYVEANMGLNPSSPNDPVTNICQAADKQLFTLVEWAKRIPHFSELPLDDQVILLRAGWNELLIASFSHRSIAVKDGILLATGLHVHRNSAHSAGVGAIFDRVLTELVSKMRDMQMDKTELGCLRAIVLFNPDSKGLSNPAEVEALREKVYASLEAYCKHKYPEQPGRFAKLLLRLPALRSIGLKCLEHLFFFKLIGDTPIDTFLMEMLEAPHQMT

[15] = qHTS assay for small molecule antagonists of retinoid X receptor alpha signaling (AID 588546; active = well fitted inhibition curve with a large enough effect in the signal ratio, with a control signal flat, not every such curve was filed as active; the % refers to the signal ratio;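 also: cells stimulated with 9-cis-retinoic acid as agonist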); settings: HEK293T RXRa-UAS-bla, beta-lactamase ratio, antagonist mode; measured here: W530 green channel, cytotoxicity proxy
Summary of the method: (§1)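 Beta-lactamase reporter inhibition, read as CCF4 fluorescence ratio (ex 405, em 460/530 nm) after 2 h at RT. HEK293T UAS-bla cells, 2500/well, were stimulated with 9-cis-RA at 500 or 100 nM final alongside test compound for 18 h at 37 C.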

[16] = molecular target: Retinoic acid receptor RXR-alpha (Homo sapiens) (UniProt P19793); assay: as above; settings: HEK293T RXRa-UAS-bla, beta-lactamase ratio, antagonist mode
Summary of the method: as §1

[17] = qHTS assay for small molecule agonists of the antioxidant response element (ARE) signaling pathway measured by Nrf2-dependant transcriptional activity (AID 720636; active = well fitted curve in the direction sought with a large enough effect in the repeat runs; an effect the other way counts as inactive or inconclusive)
Summary of the method: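 Nrf2-dependent transcription read as ONE-Glo luciferase signal from ARE-luc HepG2 reporter cells after 16 hr compound treatment at 37 C, 5% CO2, in assay medium with 1% dialyzed FBS.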

[18] = qHTS assay for small molecule antagonists of the retinoid-related orphan receptor gamma (ROR-gamma) signaling pathway - cell viability counter screen (AID 720652; active = well fitted curve in the direction sought with a large enough effect in the repeat runs; an effect the other way counts as inactive or inconclusive;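 also: CHO reporter cells with doxycycline-induced ROR-gamma expression; compound exposure lasted 16 hr before ATP read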)
Summary of the method: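 Steps: seed CHO cells bearing TET-inducible ROR and ROR response element-luciferase; rest 5 hr at 37 C; add compound, then doxycycline; incubate 16 hr; add CellTiter-Glo and read luminescence as ATP-based viability.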

[19] = Cell Viability - LYMP2-012 (AID 982);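 also: cellular ATP by luciferase luminescence where a drop means cytotoxicity; cells exposed to compound for one day before reading; nearly all actives have a fitted effect of over 55% in size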
[20] = Cell Viability - LYMP1-002 - Assay at 40 hr (AID 994); also: nearly all actives have a fitted effect of over 60% in size
Summary of the method: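 Cells are plated at 2500 per well and rested 5 hr at 37 C. Compounds are added and incubated 40 hr at 37 C. CellTiter-Glo reagent is added for 30 min at room temperature before luminescence is read.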

Q: With `Cc1cccc(N)c1C` as the molecule, how does the Potency [1] read?
A: inactive

Q: And the Potency [2]?
A: inactive

Q: And the outcome [3]?
A: inactive

Q: What about the Potency [4] of the same molecule?
A: inactive

Q: And the outcome [5]?
A: inactive

Q: And the Potency [6]?
A: inactive

Q: What about the Potency [7] of the same molecule?
A: inactive

Q: What about the Potency [8] of the same molecule?
A: inactive

Q: And the Potency [9]?
A: inactive

Q: And the Potency [10]?
A: inactive

Q: What about the Potency [11] of the same molecule?
A: inactive

Q: And the Potency [12]?
A: inactive

Q: And the max response [13]?
A: -3.13%

Q: And the outcome [14]?
A: inactive

Q: And the max response [15]?
A: -9%

Q: And the max response [16]?
A: 13.5% (inactive)

Q: What about the Potency [17] of the same molecule?
A: inactive

Q: And the Potency [18]?
A: inactive

Q: For `BrC(Br)Br`, which Potency [1] is on record?
A: inactive

Q: What about the Potency [2] of the same molecule?
A: inactive

Q: What about the outcome [3] of the same molecule?
A: inactive

Q: And the Potency [4]?
A: inactive

Q: And the outcome [5]?
A: inactive

Q: And the Potency [6]?
A: inactive

Q: What about the Potency [7] of the same molecule?
A: inactive

Q: And the Potency [8]?
A: inactive

Q: What about the Potency [9] of the same molecule?
A: inactive

Q: What about the Potency [10] of the same molecule?
A: inactive

Q: And the Potency [19]?
A: inactive

Q: What about the Potency [11] of the same molecule?
A: inactive

Q: And the Potency [12]?
A: inactive

Q: And the Potency [20]?
A: inactive

Q: What about the max response [13] of the same molecule?
A: 0.74%

Q: And the outcome [14]?
A: inactive

Q: And the max response [15]?
A: -5.42%

Q: And the max response [16]?
A: 20% (inactive)

Q: And the Potency [17]?
A: inactive

Q: What about the Potency [18] of the same molecule?
A: inactive

Q: With `CCN(CC)N=O` as the molecule, how does the Potency [1] read?
A: inactive

Q: And the Potency [2]?
A: inactive

Q: And the outcome [3]?
A: inactive

Q: What about the Potency [4] of the same molecule?
A: inactive

Q: And the outcome [5]?
A: inactive

Q: What about the Potency [6] of the same molecule?
A: inactive

Q: And the Potency [7]?
A: inactive

Q: And the Potency [8]?
A: inactive

Q: And the Potency [9]?
A: inactive

Q: And the Potency [10]?
A: inactive

Q: What about the Potency [19] of the same molecule?
A: inactive

Q: And the Potency [11]?
A: inactive

Q: And the Potency [12]?
A: inactive

Q: What about the Potency [20] of the same molecule?
A: inactive

Q: What about the max response [13] of the same molecule?
A: -8.19%

Q: What about the outcome [14] of the same molecule?
A: inactive

Q: And the max response [15]?
A: -3.04%

Q: What about the max response [16] of the same molecule?
A: 1.08% (inactive)

Q: What about the Potency [17] of the same molecule?
A: inactive

Q: What about the Potency [18] of the same molecule?
A: inactive

Q: For `CCCCOCC1CO1` (centres undefined), which Potency [1] is on record?
A: inactive

Q: And the Potency [2]?
A: inactive

Q: And the outcome [3]?
A: inactive

Q: And the Potency [4]?
A: inactive

Q: What about the outcome [5] of the same molecule?
A: inactive

Q: And the Potency [6]?
A: inactive

Q: What about the Potency [7] of the same molecule?
A: inactive

Q: And the Potency [8]?
A: inactive

Q: And the Potency [9]?
A: inactive

Q: And the Potency [10]?
A: inactive

Q: And the Potency [19]?
A: inactive

Q: What about the Potency [11] of the same molecule?
A: inactive

Q: And the Potency [12]?
A: inactive

Q: What about the Potency [20] of the same molecule?
A: inactive

Q: What about the max response [13] of the same molecule?
A: 5.09%

Q: What about the outcome [14] of the same molecule?
A: inactive

Q: What about the max response [15] of the same molecule?
A: 12.9%

Q: And the max response [16]?
A: 20.3% (inactive)

Q: And the Potency [17]?
A: inactive

Q: What about the Potency [18] of the same molecule?
A: inactive

Q: Which Potency [1] does the source give for `Nc1ccc(Cl)c(Cl)c1` here?
A: inactive

Q: What about the Potency [2] of the same molecule?
A: inactive

Q: What about the outcome [3] of the same molecule?
A: inactive

Q: What about the Potency [4] of the same molecule?
A: inactive

Q: What about the outcome [5] of the same molecule?
A: inactive

Q: And the Potency [6]?
A: inactive

Q: What about the Potency [7] of the same molecule?
A: inactive

Q: What about the Potency [8] of the same molecule?
A: inactive

Q: What about the Potency [9] of the same molecule?
A: inactive

Q: And the Potency [10]?
A: inactive

Q: What about the Potency [19] of the same molecule?
A: inactive

Q: And the Potency [11]?
A: inactive

Q: What about the Potency [12] of the same molecule?
A: inactive

Q: What about the Potency [20] of the same molecule?
A: inactive

Q: What about the max response [13] of the same molecule?
A: 3.91%

Q: And the outcome [14]?
A: inactive

Q: What about the max response [15] of the same molecule?
A: 2.84%

Q: What about the max response [16] of the same molecule?
A: -9.29% (inactive)

Q: What about the Potency [17] of the same molecule?
A: inactive

Q: Which Potency [1] does the source give for `OCCCCO` here?
A: inactive

Q: And the Potency [2]?
A: inactive

Q: What about the outcome [3] of the same molecule?
A: inactive

Q: And the Potency [4]?
A: inactive

Q: What about the outcome [5] of the same molecule?
A: inactive

Q: What about the Potency [6] of the same molecule?
A: inactive

Q: What about the Potency [7] of the same molecule?
A: inactive

Q: And the Potency [8]?
A: inactive

Q: And the Potency [9]?
A: inactive

Q: What about the Potency [10] of the same molecule?
A: inactive

Q: And the Potency [19]?
A: inactive

Q: What about the Potency [11] of the same molecule?
A: inactive

Q: And the Potency [12]?
A: inactive

Q: And the Potency [20]?
A: inactive

Q: What about the max response [13] of the same molecule?
A: 1.71%

Q: What about the outcome [14] of the same molecule?
A: inactive

Q: What about the max response [15] of the same molecule?
A: -5.28%

Q: And the max response [16]?
A: -1.35% (inactive)

Q: And the Potency [17]?
A: inactive

Q: And the Potency [18]?
A: inactive

Q: Which Potency [1] does the source give for `c1ccc(Nc2ccc(Nc3ccccc3)cc2)cc1` here?
A: 7.94 µM (active)

Q: And the outcome [3]?
A: inactive

Q: What about the outcome [5] of the same molecule?
A: inactive

Q: And the Potency [6]?
A: inactive

Q: And the Potency [7]?
A: inactive

Q: What about the Potency [8] of the same molecule?
A: inactive

Q: What about the Potency [9] of the same molecule?
A: inactive

Q: What about the Potency [10] of the same molecule?
A: inactive

Q: And the Potency [19]?
A: inactive

Q: And the Potency [11]?
A: inactive

Q: And the Potency [12]?
A: inactive

Q: And the Potency [20]?
A: inactive

Q: And the max response [13]?
A: 0.613%

Q: And the outcome [14]?
A: inactive

Q: And the max response [15]?
A: -12.1%

Q: What about the max response [16] of the same molecule?
A: -13.3% (inactive)

Q: And the Potency [18]?
A: inactive

Q: Which results are given for `ClC(Cl)C(Cl)Cl`?
A: Potency [1]: inactive; Potency [2]: inactive; outcome [3]: inactive; Potency [4]: inactive; outcome [5]: inactive; Potency [6]: inactive; Potency [7]: inactive; Potency [8]: inactive; Potency [9]: inactive; Potency [10]: inactive; Potency [19]: inactive; Potency [11]: inactive; Potency [12]: inactive; Potency [20]: inactive; max response [13]: -4.19%; outcome [14]: inactive; max response [15]: -2.39%; max response [16]: 4.18% (inactive); Potency [17]: inactive; Potency [18]: inactive
